Assay outcomes (PubChem BioAssay)
Hits are enriched below; roughly 2.2% of the tested compounds scored in any of these assays.
TDP-43 yeast inh: rescues yeast growth from TDP-43 toxicity; TDP-43 expressing yeast growth rescue, BacTiter-Glo, 24 h; Potency, µM (titrated, usually from 46.1 µM), without a hit: top-dose growth rescue (activation), hits mostly activators; 410,000 compounds, 1.8% hits; AID 652104; note: % of control where 0% means no effect; nearly all actives have a fitted effect of over 50% in size
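In this qHTS, compounds that restore growth of yeast expressing TDP-43 appear as activators. Cells (OD600=0.02, galactose medium, raffinose-pregrown) are incubated with compound 24 hr at 30 deg C and growth is quantified by BacTiter-Glo.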
Mito fusion yeast: inhibitors of mitochondrial division or activators of mitochondrial fusion. AID 485298. S. cerevisiae fusion-defective mutant growth rescue, CellTiterGlo 48 h. Potency, µM (series often up to 46.1 µM), inactives show at the highest dose growth rescue (activation), most hits filed as activators. 320,000 compounds, 0.23% hits; note: % of control where 0% means no effect; nearly all actives have a fitted effect of over 45% in size
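Read-out: ATP-based luminescence (CellTiterGlo, 10 min ambient) reporting growth of fusion-defective ts yeast after 48 hours at 37C on glycerol/ethanol YPEG medium in the presence of compound.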
FUS yeast rescue: rescues growth of FUS-expressing yeast; S. cerevisiae FUS-expressing, growth rescue, OD600, 24 h; Potency, µM (highest dose often 76.6 µM), most hits filed as activators; 390,000 compounds, 0.24% hits;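 note: plate controls were DMSO vehicle for no effect and reference control for full effect; nearly all actives have a fitted effect of over 55% in size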
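Steps: raffinose overnight preculture; dilution to OD 0.005 in 2% galactose minimal medium; compound addition (concentration series); 24hr at 30C, 99% humidity; absorbance read at 600 nm.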
ERG Ets-DNA blk: ERG Ets/DNA interaction inhibition | Potency, µM (series often up to 76.9 µM), inactives show top-dose FP activity, negative = inhibition, usual class: inhibitors | 370,000 compounds, 0.028% hits | P11308 | fluorescence polarization, His-ERG Ets domain / labelled DNA; active = well fitted inhibition curve with a large enough effect in the polarisation, with a control signal flat; inconclusive = small, poorly fitted or top-dose-only effect, or effect the other way, or a change in a side signal; inactive = no such curve, though single readings can be large or run the other way; the % refers to the polarisation;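 note: polarization taken with two DNA probes labelled with fluorescein and Texas red; % of control where 0% means no effect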
Target sequence (P11308 whole entry, looked up, the tested form may be a part): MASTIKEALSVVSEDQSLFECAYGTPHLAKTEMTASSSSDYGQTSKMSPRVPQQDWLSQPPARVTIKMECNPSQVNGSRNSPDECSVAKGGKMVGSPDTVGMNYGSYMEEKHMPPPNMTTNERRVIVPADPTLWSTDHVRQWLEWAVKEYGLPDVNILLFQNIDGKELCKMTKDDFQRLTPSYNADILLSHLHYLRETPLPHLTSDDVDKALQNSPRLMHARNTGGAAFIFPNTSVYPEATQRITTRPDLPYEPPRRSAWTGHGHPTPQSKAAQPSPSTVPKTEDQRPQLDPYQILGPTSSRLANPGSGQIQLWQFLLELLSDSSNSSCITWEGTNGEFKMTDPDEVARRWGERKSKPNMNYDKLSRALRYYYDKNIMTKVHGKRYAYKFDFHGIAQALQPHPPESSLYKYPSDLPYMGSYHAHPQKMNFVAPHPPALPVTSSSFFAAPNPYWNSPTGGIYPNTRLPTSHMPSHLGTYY
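His-tagged ERG Ets domain (1 uM in the protein solution; 300mM KCl, 50mM Tris-HCl, 1mM EDTA, 1mM DTT, pH 7.5) received compound, then a probe mix of 5 nM fluorescein-DNA and 100nM Texas-615-DNA. Fluorescence polarization was read for both dyes.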
aSyn yeast inh: alpha-synuclein toxicity inhibition in yeast; Yeast expressing alpha-synuclein, growth rescue, BacTiter-Glo, 24 h; Potency, µM (top dose mostly 46.1 µM), without a hit: at the top dose growth rescue (activation), hits mostly activators; 370,000 compounds, 0.14% hits; AID 652106; note: % of control where 0% means no effect; nearly all actives have a fitted effect of over 65% in size
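Screening used galactose-induced yeast with toxic alpha-synuclein levels, exposed to compound for 24 hr at 30 deg C. Cell growth, read with BacTiter-Glo luminescence, gave the measured signal.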
Abeta rescue: restores growth of yeast expressing A-beta42 peptide. Potency, µM (series often up to 46.1 µM), actives largely listed as activators. 410,000 compounds, 0.063% hits. yeast expressing A-beta42, growth rescue, OD600, 48 h; response scale: 0% DMSO, 100% iron-clioquinol control; note: nearly all actives have a fitted effect of over 55% in size
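Yeast A-beta toxicity model in growth medium with pinned compounds, 48 h at 30 C; growth read as absorbance at 600 nm. Normalized to FeCl3/clioquinol equimolar mix (positive) and DMSO (negative).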
* = called active by the depositor; i = inactive; ? = inconclusive; . = not tested or not shown; [ ] = remark or other dose. Unless noted, calls come from the whole dose curve; as a rule, active = well fitted curve in the direction sought with a large enough effect; inconclusive = small, poorly fitted or top-dose-only effect, or another doubt; inactive = no such curve, though single readings can be large; an effect the other way counts as inactive or inconclusive. Potency is the fitted concentration of half-maximal effect.

SMILES	TDP-43 yeast inh	Mito fusion yeast	FUS yeast rescue	ERG Ets-DNA blk	aSyn yeast inh	Abeta rescue
CCCCC(=O)Nc1ccc(OCc2cc(=O)n3c(C)csc3n2)cc1	?	.	i	-2%	.	i
N#CCC(=O)N/N=C/c1ccc(Sc2nc3ccccc3s2)o1	?	2%	3.5µM*	16%	0%	i
CCOC(=O)Cn1c2ccccc2c2nc(C)sc21	11%	0%	i	-9%	-1%	i
COc1ccc(CN2C(=O)c3cccnc3C2=O)cc1S(=O)(=O)N(C)Cc1ccco1	4%	-4%	i	1%	1%	i
COc1cc(F)cc(C2=CC(=O)C[C@H](c3ccc(F)cc3)C2)c1	?	16%	i	11%	2%	i
CC(C(=O)Nc1ccccc1C(F)(F)F)n1nc(-c2ccccc2)c2c(c1=O)CCCC2 (centres undefined)	35µM*	.	i	7%	.	i
O=C(CCn1nnc2ccccc21)N1CCN(c2ccc(F)cc2)CC1	.	.	i	.	.	.
CCOC(=O)c1ccc(N=Cc2nc(-c3ccccc3)oc2OC(C)=O)cc1	16µM*	-3%	i	4%	20%	i
c1ccc(OCc2nc(-c3ccccc3)no2)cc1	0%	1%	i	-5%	-6%	i
O=C(NCC1CCCO1)c1ccc(-c2ccccc2Cl)o1 (centres undefined)	20µM*	-9%	i	-2%	20%	i
c1ccc(Nc2c(-c3c[nH]c4ccccc34)nc3ccccn23)cc1	9%	.	i	-2%	.	i
O=C(/C=C/Nc1cccc([N+](=O)[O-])c1)c1ccco1	-1%	.	i	.	13µM*	i
O=C(CN1CCC(Cc2ccccc2)CC1)Nc1ccc2c(c1)OCCO2	3%	-2%	i	-7%	0%	i
CCOc1ccc(CCNc2ncnc3onc(-c4ccc(Cl)cc4)c23)cc1	21%	.	i	-3%	.	i
CCCc1ccc(C(C)NC(=S)NC2CCCCC2)cc1 (centres undefined)	11%	-10%	i	1%	-15%	11µM*
Cc1nc(-c2ccc(S(=O)(=O)Nc3cccc(Cl)c3)cc2)co1	8%	1%	i	6%	5%	i
O=C(O/N=C1\CCCc2ccccc21)c1cccc(Cl)c1	5µM*	18%	i	-5%	1%	i
COc1ccccc1Nc1sc(C(=O)c2ccc3c(c2)OCO3)c(N)c1S(=O)(=O)c1ccccc1	13%	.	i	-4%	-9%	i
CCCCCCCc1n[nH]c(=S)n1Cc1ccccc1	16µM*	12%	i	7%	2%	?
Clc1ccc(-c2nn3c(-c4cc(-c5ccccc5)n[nH]4)nnc3s2)cc1	.	.	.	.	5%	.
CSc1nc(N)nc(-c2cccs2)c1C#N	20µM*	-9%	i	1%	8%	i
C[C@H](O)[C@@H]1CN2CCc3c([nH]c4cccc(-c5ccccc5)c34)[C@@H]2C[C@@H]1N(C)C(=O)c1ccco1	.	.	i	.	.	.
COc1ccccc1-c1oc2ccccc2c1C#CC(C)(C)O	16µM*	?	i	3%	5%	i
COc1cc(-c2nc(C)c(C(C)=O)n2O)ccc1OCC(=O)Nc1ccc(F)cc1	19%	-6%	i	8%	-6%	i
O=C(Nc1nc2c(s1)CCc1ccccc1-2)c1ccco1	13µM*	29%	i	1%	-10%	i
SMILES	TDP-43 yeast inh	Mito fusion yeast	FUS yeast rescue	ERG Ets-DNA blk	aSyn yeast inh	Abeta rescue
COc1ccc(NC(=O)C2CCCN2S(=O)(=O)c2cccc3cccnc23)c(OC)c1 (centres undefined)	2.5µM*	-30%	i	-1%	0%	i
COc1cc(/C=C/c2ccc(O)cc2)cc(OC)c1	28µM*	7%	i	11%	-19%	i
Cc1cccc(N2CC(C(=O)Nc3nnc(SCC(=O)N4CCOCC4)s3)CC2=O)c1 (centres undefined)	-11%	1%	18µM*	15%	-10%	i
Cc1ccc2[nH]c(-c3cccc(N)c3)cc2c1	22µM*	-4%	?	-1%	12%	i
Cc1cccc(N(C)C(=O)C2CCN(S(=O)(=O)c3cccc4nonc34)CC2)c1	15%	.	i	2%	.	i
O=C(CSCc1cnn(-c2ccccc2)c1-n1cccc1)NCc1ccc2c(c1)OCO2	10%	22µM*	i	3%	4%	i
COC(=O)CSC1=NS(=O)(=O)c2ccccc21	?	-4%	.	-6%	?	i
CC[C@H](CCC(=O)N(c1ccccc1)c1ccccc1)c1ccc(C)cc1	.	.	i	.	.	.
C/C(=N\OC(=O)c1ccc(F)cc1)c1sc(-c2ccccc2)nc1C	4%	-1%	i	-2%	-3%	i[9.22 µM]
COCCCNC(=O)C[C@H]1C[C@@]2(C(=O)OC)C(=C[C@H](COCc3ccccc3)O[C@@H]2C)N(Cc2ccco2)C1=O	.	.	i	.	.	.
CCCN(C(=O)COc1cc(=O)n(CC)c2ccccc12)c1ccc(C(C)C)cc1	22µM*	.	?	-2%	.	i
CCOc1ccccc1NC(=S)NCCc1ccccc1	?	-2%	i	-16%	-17%	i
COc1cccc(C(=O)N2c3ccccc3Sc3ccccc32)c1	22µM*	?	i	-3%	24%	i
Cn1c(SC/C=C/c2ccccc2)nnc1-c1cccs1	18µM*	11%	i	-6%	17%	i
O=[N+]([O-])c1cccc(-c2cc(-c3cc(Br)ccc3O)[nH]n2)c1	13µM*	-49%	i	-2%	-7%	i
Cn1c(-c2ccccc2F)cc2onc(-c3ccccc3)c2c1=O	20µM*	?	i	1%	-12%	i
Cc1ccc(C(=O)N2CCn3c4c(c5cc(C)ccc53)CCCC42)cc1 (centres undefined)	-2%	.	?	3%	.	i
N=c1c2c(-c3ccccc3)c(-c3ccccc3)n(CCc3ccccc3)c2ncn1C1CCC(O)CC1 (centres undefined)	.	.	i	.	.	.
CN(C(=O)c1ccc2c(c1)C(=O)N(CCC1=CCCCC1)C2=O)C1CCCCC1	22µM*	10%	i	2%	7%	i
O=C(CSc1nc2ccccc2n1Cc1cccc(F)c1)NCc1ccccc1	22µM*	.	i	-3%	.	i
O=C(C1CC1)N1CCC(C(O)(c2ccccc2)c2ccccc2)CC1	-2%	1%	i	-4%	-1%	i
CN=C1S/C(=C\c2cccc(Cl)c2Cl)C(=O)N1C	13µM*	.	i	-9%	11%	i
